58 molecules from publication PMC4336329 (PLoS ONE, 2015) can be followed below.

The whole screen tested about 310,000 compounds, of which about 14,000 (4.5%) showed an effect of 50% or more. The effect is printed as a negative number. Only a selection was taken, and strong results are over-represented in it overall.
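Also: peak tail current of the secondary pulse compared with the same well before compound.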

Chain of human ether-à-go-go-related gene (hERG) potassium channel (Q12809 whole entry, looked up): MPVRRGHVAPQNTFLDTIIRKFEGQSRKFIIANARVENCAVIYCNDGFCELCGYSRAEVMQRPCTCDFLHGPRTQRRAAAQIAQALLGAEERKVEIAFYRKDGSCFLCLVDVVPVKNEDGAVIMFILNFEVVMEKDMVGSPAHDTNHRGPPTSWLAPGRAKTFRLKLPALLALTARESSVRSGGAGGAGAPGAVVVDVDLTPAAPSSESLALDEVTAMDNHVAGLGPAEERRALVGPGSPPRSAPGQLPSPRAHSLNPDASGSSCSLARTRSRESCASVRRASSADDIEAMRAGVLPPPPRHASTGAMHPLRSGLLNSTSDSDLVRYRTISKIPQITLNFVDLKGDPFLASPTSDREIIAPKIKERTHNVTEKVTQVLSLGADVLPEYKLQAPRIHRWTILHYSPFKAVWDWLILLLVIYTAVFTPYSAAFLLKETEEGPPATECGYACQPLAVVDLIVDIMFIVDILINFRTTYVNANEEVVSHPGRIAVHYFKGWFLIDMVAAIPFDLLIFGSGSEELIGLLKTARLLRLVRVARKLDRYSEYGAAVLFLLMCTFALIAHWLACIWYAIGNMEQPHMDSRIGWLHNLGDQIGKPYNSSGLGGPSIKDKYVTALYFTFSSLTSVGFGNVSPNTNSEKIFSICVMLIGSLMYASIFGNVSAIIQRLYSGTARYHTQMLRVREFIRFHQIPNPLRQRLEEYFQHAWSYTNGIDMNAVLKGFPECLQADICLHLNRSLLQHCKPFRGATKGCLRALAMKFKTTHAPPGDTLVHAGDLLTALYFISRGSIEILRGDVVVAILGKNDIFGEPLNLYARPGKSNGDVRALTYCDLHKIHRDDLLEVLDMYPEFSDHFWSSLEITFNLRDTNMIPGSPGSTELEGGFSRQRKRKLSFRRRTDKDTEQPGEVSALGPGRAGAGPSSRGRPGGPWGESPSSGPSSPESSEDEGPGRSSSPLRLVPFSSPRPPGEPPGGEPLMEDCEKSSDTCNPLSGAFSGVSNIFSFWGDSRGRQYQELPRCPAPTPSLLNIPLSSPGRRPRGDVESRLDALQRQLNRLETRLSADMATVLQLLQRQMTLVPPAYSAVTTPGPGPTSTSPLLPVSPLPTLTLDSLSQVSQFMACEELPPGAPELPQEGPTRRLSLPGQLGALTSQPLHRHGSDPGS

The assay concerns the target human ether-à-go-go-related gene (hERG) potassium channel (human, UniProt Q12809). Description: primary screen, population patch clamp on CHO cells stably expressing hERG; higher = less effect of the substance.
Regarding `O=C(O)CCCCCCCCCCP(=O)(c1ccccc1)c1ccccc1`, the “hERG current change (%, negative = inhibition) at 10uM” value is given as -7.05%.

Turning to `COc1cccc(C2=NOC(C(=O)N3CCN(C(=O)c4ccco4)CC3)C2)c1` (stereo not shown), the “hERG current change (%, negative = inhibition) at 10uM” value is on record as -40.1%. The same measure for `CS(=O)(=O)Nc1ccc(C(=O)Nc2ccccc2C(=O)NCc2ccco2)cc1`: -69.2%; for `O=C(CN1CCN(S(=O)(=O)c2ccccc2)CC1)Nc1ccccc1Cl`: -6.93%; for `Cc1ccc(Cn2c(Sc3ncccn3)nc3c2c(=O)[nH]c(=O)n3C)cc1`: -5.24%.

As to `O=C(Nc1nnc(-c2ccncc2)o1)c1ccc2ccccc2c1`, the “hERG current change (%, negative = inhibition) at 10uM” value was found to be -3.08%. `Cc1cc(C(=O)NC2CCCc3ccccc32)ccc1[N+](=O)[O-]` (stereo not shown): the “hERG current change (%, negative = inhibition) at 10uM” value is 9.18%. In the case of `Cc1ccccc1C(=O)Nc1ccnn1C1CCN(Cc2ccc(CO)o2)CC1` it was -1.16%.

With `CC1=CC(c2ccc(Cl)cc2)n2ncnc2N1` (stereo not shown), the “hERG current change (%, negative = inhibition) at 10uM” value is -9.02%. As to `COc1ccc(N2CCN(C(=O)c3ccc(CS(=O)(=O)c4ccc(OC)cc4)o3)CC2)cc1`, the “hERG current change (%, negative = inhibition) at 10uM” value is -64.7%. As for `CCCNC(=O)c1ccc(N2CCC3(CC2)CC(c2cccc(Br)c2)=NO3)c(NC(=O)c2ccccc2)c1`, the “hERG current change (%, negative = inhibition) at 10uM” value is -0.8%. The same measure for `COc1ccc(N2CCN(C(=O)c3ccc(C)c(NC(=O)c4ccco4)c3)CC2)cc1`: -74.8%.

On to `S=C(NCCc1ccccc1)N1CCCCC1`, for which the “hERG current change (%, negative = inhibition) at 10uM” value is 14.4%. In the case of `O=C(OCc1nnc(-c2ccccc2)o1)C1CC(=O)N(c2ccccc2)C1` (stereo not shown) it was -21.5%. With `CCC(C)N(C(=O)Cn1nnc2ccccc21)C(C(=O)Nc1ccc(F)cc1)c1cccc(OC)c1` (stereo not shown), the “hERG current change (%, negative = inhibition) at 10uM” value is given as -18.8%. Regarding `CCCCCC(O)(CCN1CCCCC1)c1ccc(OCC)cc1.Cl` (stereo not shown), the “hERG current change (%, negative = inhibition) at 10uM” value is -77.1%. In the case of `O=C(NCc1ccco1)c1ccccc1NS(=O)(=O)c1cccs1` it was 3.9%; in that of `CCOc1ccc(OCCC(=O)N2CCN(S(=O)(=O)c3cccc(F)c3)CC2)cc1`, -62.4%; in that of `Cc1cc(C(=O)N/N=C/c2ccc([N+](=O)[O-])o2)c(C)o1`, -7.72%.

For the molecule `O=C(c1ccc(-c2ccccc2)cc1)C1CCCN(Cc2ccncc2)C1` (stereo not shown), the “hERG current change (%, negative = inhibition) at 10uM” value is -62.6%. As to `CCN(C(=O)COC(=O)c1cc(Cl)ccc1OC)c1c(N)n(Cc2ccccc2)c(=O)[nH]c1=O`, the “hERG current change (%, negative = inhibition) at 10uM” value was 4.46%. In the case of `O=C(c1ccccc1)N(Cc1cccnc1)C1(C(=O)Nc2ccccc2)CCCCC1` it was 5.29%; in that of `COc1cc2nc(/C=C/c3cc(OC)c(OC)c(OC)c3)sc2cc1SC`, 5.92%; in that of `CC(C)CCN1CCN(Cc2cccc(C(F)(F)F)c2)CC1CCO` (stereo not shown), -55.1%.

Turning to `CN(Cc1ccccc1)C(=O)c1ccc(NC(=O)c2ccccc2)cc1`, the “hERG current change (%, negative = inhibition) at 10uM” value is -59.9%. In the case of `COc1ccccc1NC(=O)/C(=N/OCc1ccc(C#N)cc1)C(C)=O` it was -18.2%; in that of `Cc1oc(-c2ccc(Cl)cc2)nc1CS(=O)CC(=O)NCc1ccco1` (stereo not shown), -35.6%. Take `Cc1ccc(C(=O)/C=C/NCc2ccc(F)cc2)cc1`: the “hERG current change (%, negative = inhibition) at 10uM” value came to -9.71%. In the case of `CC(=O)c1ccc(OCC(O)CN2CCN(CC(O)COc3ccc(C(C)=O)cc3)CC2)cc1` (stereo not shown) it was -39.4%. As for `Cc1ccc(NC(=O)C2CCCN2C(=O)NC2CCCCC2)cc1` (stereo not shown), the “hERG current change (%, negative = inhibition) at 10uM” value amounted to 8.72%. Turning to `COc1cc(CN2CCCC(CO)(Cc3ccccc3F)C2)ccc1O` (stereo not shown), the “hERG current change (%, negative = inhibition) at 10uM” value was -22.5%. The same measure for `Cc1cc(OC(C)C(=O)N/N=C/CC(C)c2ccccc2)ccc1Cl` (stereo not shown): 16.1%; for `CCOc1ccccc1Nc1ccnc2cc(Cl)ccc12`: -57.2%; for `CN(Cc1cccc(-n2cccn2)c1)Cc1cn(C)nc1-c1ccccc1F`: 15.9%. The same measure for `OCC1CCCN(Cc2ccc(-c3ccccc3)cc2)C1` (stereo not shown): -28.4%; for `COc1cc(OC)cc(C(=O)NCC(=O)N2CCCCC2)c1`: 9.25%. Consider `COc1ccccc1C(=O)Nc1cccc2nc(C)ccc12`, for which the “hERG current change (%, negative = inhibition) at 10uM” value turned out to be 8%. For the molecule `Cc1cc(/C=C2/C(=O)N(C)C(=S)N2C)ccc1N1CCCC1`, the “hERG current change (%, negative = inhibition) at 10uM” value was 7.27%. The same measure for `Cc1ccccc1CC(=O)Nc1ccc2c(C)cc(=O)oc2c1`: -15.3%; for `Cc1nnc(SCC(=O)Nc2cc(C(C)(C)C)nn2-c2ccccc2)s1`: -12.9%; for `O=C(Nc1ccc(F)cc1)C1CCN(C(=O)c2ccc([N+](=O)[O-])cc2)CC1`: -4.16%.

Take `CCn1c(SCC(=O)Nc2ccc(C(=O)OC)cc2)nnc1-c1cccs1`: the “hERG current change (%, negative = inhibition) at 10uM” value is on record as -10.7%. The same measure for `Cc1c(O)ccc2c(O)c(NC(=O)c3ccc4c(c3)CCC(C)(C)O4)c(=O)oc12`: 6.09%.

For the molecule `O=C(NCc1cccs1)c1noc2c1CCCC2`, the “hERG current change (%, negative = inhibition) at 10uM” value is on record as -2.52%. Consider `N#CC1(NC(=O)CN2C(=O)NC(c3ccccc3)(c3ccccc3)C2=O)CCCC1`, for which the “hERG current change (%, negative = inhibition) at 10uM” value was -55%. In the case of `O=C(NCc1csc2ccccc12)Nc1cc(Cl)cc(Cl)c1` it was 13.6%; in that of `CCCc1sc(N/N=C/c2ccccn2)nc1-c1ccc(Br)cc1`, 5.39%; in that of `COc1ccc(Cl)cc1NC(=O)c1cc(-c2ccc(C)cc2O)n[nH]1`, 15.9%. Turning to `Cc1oc2nc(SCCCC(=O)NCCCO)nc(N)c2c1C`, the “hERG current change (%, negative = inhibition) at 10uM” value is reported as 9.44%. Consider `COc1ccc(NC(=O)C(c2ccccc2)N(C)C(=O)c2cnccn2)cc1` (stereo not shown), for which the “hERG current change (%, negative = inhibition) at 10uM” value is recorded as 1.47%.

Take `O=c1[nH]c(=O)n(CCc2ccccc2)c(O)c1C=NC1CC1`: the “hERG current change (%, negative = inhibition) at 10uM” value is reported as 3.17%. The same measure for `CCCNC(=S)NC1CC2CCCC(C1)N2CC(C)C.Cl` (stereo not shown): 13.1%; for `COc1ccc(C)cc1NC(=O)CSc1nnc(-c2ccco2)n1Cc1ccco1`: -12.8%; for `O=C1CC(C(=O)N2CCCc3ccccc32)CN1c1ccc(F)cc1` (stereo not shown): -22.2%. As to `COc1ccc(CCNC(=O)C2CC(c3cccc([N+](=O)[O-])c3)=NO2)cc1` (stereo not shown), the “hERG current change (%, negative = inhibition) at 10uM” value amounted to -21.8%. The same measure for `Cc1ccc(OCC(=O)N2CCN(c3nnc(-c4ccc(C)cc4)c4ccccc34)CC2)cc1`: -49.3%; for `CCn1ccnc1CN1CCC(CO)(CCOc2ccccc2)CC1`: -8.02%. `Cc1cc(C)c(C)c(OCCCCN2CCCCC2)c1`: the “hERG current change (%, negative = inhibition) at 10uM” value is -52.5%.
